From PubChem BioAssay
Pf growth 96h – inhibits malaria parasite growth, 96 h; P. falciparum luciferase reporter growth, 96 h; Potency, µM (highest dose often 28.7 µM), inactives show at the highest dose activity change, negative = inhibition, actives largely listed as inhibitors; 320,000 compounds, 6.9% hits; AID 504834; further: potency means the concentration at half of the fitted maximal effect; on the % scale 0 is the no-effect control and ±100 the full control effect
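Delayed-death screen, second-generation endpoint: infected erythrocytes, 2% hematocrit, 0.05% parasitemia final; 96 hours at 37 C, 5% CO2; luciferase detection reagent; luminescence decrease equals reduced growth.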
Pf growth 48h – P. falciparum growth inhibition at 48 hours (one generation); P. falciparum luciferase growth in erythrocytes, 48 h; Potency, µM (doses to about 28.7 µM), inactives show top-dose activity change, negative = inhibition, hits mostly inhibitors; 310,000 compounds, 5.9% hits; further: potency means the concentration at half of the fitted maximal effect; on the % scale 0 is the no-effect control and ±100 the full control effect
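Firefly luciferase activity from engineered P. falciparum reports growth; inhibitors lower the luminescent signal. Cultures contained 2% hematocrit erythrocytes at 0.1% final parasitemia.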
AMA1-RON2 inh – AMA1-RON2 (P. falciparum) interaction inhibition; 360,000 compounds, 0.2% hits; AID 720542; AlphaScreen AMA1-biotinylated RON2 peptide binding; Potency, µM (highest dose often 58.2 µM), for inactives: at the highest dose activity change, negative = inhibition, usual class: inhibitors;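 further: potency means the concentration at half of the fitted maximal effect; 0% = vehicle wells and -100% = peptide control; nearly all actives have a fitted effect of over 45% in size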
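AMA1 (3D7) with his tag at 25 nM final met compounds first, then biotinylated RON2 peptide at 25 nM; detection used donor plus acceptor beads, 10 µg/mL apiece, read by AlphaScreen after 30 min at room temperature.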
Shiga inhibitor – inhibitors of Shiga toxin in Vero cells | Vero cells, Shiga toxin protein synthesis inhibition reporter | 290,000 compounds, 9.2% hits | inhibition, % at 38.7 µM; in the data active means inhibition mostly above about 28%, no sharp cut-off; inactive means mostly below about 43%; further: 0% is about no effect
SARS PLpro yeast – inhibitors of SARS-CoV papain-like protease in yeast | S. cerevisiae expressing SARS-CoV PLpro, growth rescue | Potency, µM (doses to about 32.9 µM), inactives show at the highest dose activity, positive = growth rescue, most hits filed as activators | 330,000 compounds, 0.19% hits | AID 485353; calls by dose curve; further: potency means the concentration at half of the fitted maximal effect; 0% is about no effect; nearly all actives have a fitted effect of over 55% in size
CHX counter – counter-screen hit for Shiga toxin inhibitors, cycloheximide. max response, %. cell reporter, cycloheximide protein synthesis inhibition counterscreen. 300,000 compounds, 12% hits; in the data active means max response mostly above about 13%, no sharp cut-off; inactive means mostly below about 14%; further: read at 38.3 µM for the half of the compounds with a filed dose; 0% is about no effect
Active calls of the source: *; i = inactive; ? = inconclusive; · = no result given; [ ] = remark or other dose. A selection: hits, their analogues and other compounds. The true share with any hit is near 19%. Unless noted, the call rests on the fitted dose curve; in most records, active means well fitted curve in the direction sought with a large enough effect; inconclusive means small, poorly fitted or top-dose-only effect, or another doubt; inactive means no such curve, though single readings can be large; an effect the other way counts as inactive or inconclusive.

SMILES | Pf growth 96h | Pf growth 48h | AMA1-RON2 inh | Shiga inhibitor | SARS PLpro yeast | CHX counter
O=C(N/N=C/c1ccc(OCCCF)cc1)c1cc(OCC(F)(F)F)ccc1OCC(F)(F)F | ? | 38% | 4% | 41 | 9% | 13
Cc1ccnc(NC(=O)CCc2c(C)nc3ncnn3c2C)c1 | 0% | 3% | 5% | 17 | -5% | 14
Cc1cc(C)c(-c2csc(NC(=O)C3=COCCO3)n2)cc1C | 15% | 39% | -8% | · | 0% | ·
Cn1c(SCC(=O)NC2CC2)nnc1-c1cccs1 | 4% | 235% | -10% | 75* | -7% | 62*
Cc1cc(-n2c(C)cc(C(=O)CN3C(=O)C(=O)N(C)C3=O)c2C)no1 | · | · | 10% | · | -4% | ·
CC1=CN2C(=N)/C(=C/c3ccc(Sc4ccc(Cl)cc4)o3)C(=O)N=C2S1 | ? | 13% | 28% | -3 | 1% | 4
COc1cc(OC)cc(C(=O)NCCOc2ccccc2)c1 | 35% | · | 21% | 77* | -10% | 31*
COc1ccc(CN2CCN(C(c3ccc(F)cc3)c3ccc(F)cc3)CC2)c(OC)c1OC | 6.7µM* | 9.5µM* | ? | · | · | ·
O=C(Nc1ccn(C2CC(OC(=O)c3ccccc3)C(CO)O2)c(=O)n1)c1ccccc1 (centres undefined) | 6% | ? | 4% | -4 | 6% | -2
Cc1ccc2sc(NC(=O)CSc3nc(C)cc(C)c3C#N)nc2c1 | i | 54% | -6% | 78* | 0% | 47*
Nn1c(SCC(=O)N2CCN(S(=O)(=O)c3ccccc3)CC2)nnc1-c1cccs1 | 24% | -14% | -12% | -2 | 4% | -3
Cc1c(NC(=O)c2ccccc2NS(=O)(=O)c2ccc(Br)cc2)c(=O)n(-c2ccccc2)n1C | -18% | 13% | 9% | -7 | -6% | 5
COc1ccc(/C=C2/C(=O)N(c3nc4ccccc4s3)N=C2CSc2ccc(Cl)cc2)cc1 | 4% | 16% | 77%[11.6 µM] | 14 | -5% | 14*
CCc1cc(C(=O)OC)c(NC(=O)CCCC(=O)O)s1 | 48% | 23% | -5% | -8 | 13% | -1
Cc1ccc(Nc2ccc(NCc3ccccc3)nn2)cc1C | ? | ? | ? | 68* | 10% | 33*
CCOc1ccc(CN2CCN(Cc3nc4c(s3)CCCC4)CC2CCO)cc1 (centres undefined) | 45% | ? | -3% | 11 | 0% | -4
CCOC(=O)Cc1csc(NC(=O)CSc2nc(N)c3c(C)c(C)sc3n2)n1 | 1% | · | -7% | 13 | 15% | 2
CC(=O)Nc1ccc(NC(=O)/C=C/c2ccccc2)cc1 | 252% | ? | 24% | 33* | 0% | 25*
Cc1ccc(NC(=O)Nc2ccon2)cc1Cl | -12% | 51% | -15% | 50* | -11% | 28*
Cc1ccccc1C(=O)Nc1ccccc1-c1nnn(CC(=O)Nc2ccc3c(c2)OCCO3)n1 | 91% | ? | 8% | 41 | 4% | 38*
CCc1noc(C)c1C(=O)Nc1ccc(C)c(S(=O)(=O)N2CCCCCC2)c1 | ? | 10µM* | -1% | · | 9% | ·
COc1cccc(/C=C2\N=C(C3CCCCC3)OC2=O)c1OC | ? | 12% | 16% | 13 | 4% | 52*
O=C(NCc1ccc2c(c1)OCO2)C1CCN(c2nccc(C(F)(F)F)n2)CC1 | 34% | 30% | 2% | -4 | -1% | -2
O=[N+]([O-])c1ccc(O)c(/C=N/Nc2nc3ccccc3[nH]2)c1 | 76% | 2.3µM* | 41% | 9 | 11µM* | 19*
COc1cc(/C=N/n2cnnc2)ccc1OCc1ccc(C)cc1 | · | 4% | -8% | 79 | 2% | 37
SMILES | Pf growth 96h | Pf growth 48h | AMA1-RON2 inh | Shiga inhibitor | SARS PLpro yeast | CHX counter
N/C(=N\OC(=O)COc1ccc2ccccc2c1Br)c1ccccn1 | -18%[1.15 µM] | 160% | 35% | 119* | -1% | 56*
NC(=O)c1ccccc1OCc1nnc(-c2ccccc2Br)o1 | -6% | 8% | -1% | 65* | -6% | 19
CCN(CC)c1ccc(C=Nc2cccc(S(=O)(=O)N3CCOCC3)c2)c(O)c1 | · | · | 8%[11.6 µM] | · | 3% | ·
O=C1N=C(N2CCOCC2)S/C1=C1\C(=O)N(Cc2ccccc2)c2ccc(Br)cc21 | ? | 10% | · | 20 | 5% | 9
Cc1cc(-c2n[nH]c(=S)n2/N=C/c2cccc(O)c2)n[nH]1 | 44% | 61% | 95% | -2 | 1% | 1
CC(=O)c1ccc(OCCCC(=O)Nc2ccc(S(=O)(=O)N3CCOCC3)cc2)cc1 | ? | -38% | -13% | · | 11µM* | ·
C=CCN1C(=O)S/C(=C\c2ccc3c(c2)n(C)c(=O)n3C)C1=O | 0% | 34% | -7% | -8 | 4% | 7
O=C(Nc1ccc([N+](=O)[O-])cc1Br)c1cc2ccccc2nc1Cl | 0.33µM* | 0.19µM* | -9% | -2 | 0% | 2
Fc1ccc2nc(Nc3ccccc3)sc2c1 | i | 263% | -18% | 118* | -2% | 36*
OC(CNC1CCCCC1)COCCOc1ccc(Br)cc1 (centres undefined) | 12µM* | 10µM* | -5% | -16 | 0% | -3
COc1ccccc1OCc1csc(NC(=O)c2ccco2)n1 | 176% | 91% | 0% | 98* | -1% | 53*
Cc1scc(C(=O)N/N=C/c2ccc(OC(C)C)cc2)c1C | · | -29% | 0% | 115* | -6% | 44*
COc1cccc(CNC(=O)C2Cc3cc(S(=O)(=O)N4CCCC4)ccc3N2C(C)=O)c1OC (centres undefined) | 15µM* | -9% | 13% | 13 | 4% | -3
O=c1oc2cc(S(=O)(=O)NCCCO)ccc2c2ccc(S(=O)(=O)NCCCO)cc12 | 3% | 4% | -3% | -11 | 1% | -1
CN(CCC#N)S(=O)(=O)c1cc2c3c(c1)CCN3C(=O)CC2 | 18% | 10% | -2% | -2 | -1% | 7
COCCn1c(N)c(N(Cc2ccccc2)C(=O)c2oc3ccccc3c2C)c(=O)[nH]c1=O | ? | ? | -20% | 32 | 1% | 5
